# Measured values taken from PubChem BioAssay (Tox21).
# Values without a mark were called inactive. Where a call stands in place of a potency, no number is given. Active and inactive are the calls of the source. Unless noted, the call rests on the fitted dose curve; in most records, active means well fitted curve in the direction sought with a large enough effect in the repeat runs; inconclusive means weak or mixed curves; inactive means no such curve, though single readings can be large; an effect the other way counts as inactive or inconclusive.
# Columns and labels:
# [1] = qHTS assay for small molecule agonists of the p53 signaling pathway (AID 651631; calls by dose curve; further: nearly all actives have a fitted effect of over 15% in size)
# Summary of the method: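 Agonist mode screen using a stably integrated beta-lactamase gene under p53 response elements in HCT-116 cells. Compound exposure lasts 16 h at 37 °C; fluorescence intensity is measured following 2 h FRET substrate loading.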
# [2] = qHTS assay for small molecules that induce genotoxicity in human embryonic kidney cells expressing luciferase-tagged ATAD5 (AID 651632); further: nearly all actives have a fitted effect of over 15% in size
# Summary of the method: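 HEK293T cells carrying luciferase-tagged ATAD5 were given compound or DMSO vehicle and incubated 16 hr at 37C, 5% CO2. Luciferase activity was read after 30 min at room temperature with Amplite; a rise signals genotoxic stress.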
# [3] = qHTS assay for small molecule agonists of the p53 signaling pathway - cell viability (AID 651633; calls by dose curve;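 further: p53RE-bla HCT reporter cells with a stable beta-lactamase p53 reporter; series mostly up to about 83 µM; nearly all actives have a fitted effect of over 30% in size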)
# Summary of the method: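 Viability counter-read: CellTiter-Glo luminescence (30 min, room temperature) in the same p53RE-bla plates. These plates had been exposed to compounds for 16 h at 37 C.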
# [4] = qHTS assay for small molecules that induce genotoxicity in human embryonic kidney cells expressing luciferase-tagged ATAD5 - cell viability (AID 651634; calls by dose curve; further: nearly all actives have a fitted effect of over 25% in size)
# Summary of the method: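 HEK293T cells carrying luciferase-tagged ATAD5, 2,000 cells/well, exposed to compound for 15.5 hr at 37C. Viability read as live-cell protease activity by CellTiter-Fluor fluorescence after 30 min at 37C.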
# [5] = qHTS assay for small molecule disruptors of the mitochondrial membrane potential - cell viability (AID 720634; calls by dose curve;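 further: human HepG2 liver cancer cells; series mostly up to about 83 µM; nearly all actives have a fitted effect of over 20% in size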)
# Summary of the method: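 HepG2 cells, 2,000 per well, attached overnight, then treated 1 hr at 37 C, 5% CO2. Viability read as ATP by CellTiter-Glo luminescence after 30 min at room temperature. Read in the same wells as the m-MPI membrane-potential dye assay.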
# [6] = qHTS assay for small molecule disruptors of the mitochondrial membrane potential (AID 720635)
# Summary of the method: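 Mitochondrial membrane potential tracked with Mito-MPS dye, red aggregates (ex 540/em 590 nm) against green monomers (ex 490/em 535 nm). Compound treatment 1 hr at 37C, dye 30 min in HepG2.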
# [7] = qHTS assay to test for compound auto fluorescence at 535 nm (green) in HepG2 cells (AID 720675)
# [8] = qHTS assay to test for compound auto fluorescence at 590 nm (red) in HEK293 cells (AID 720679)
# Summary of the method: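 HEK293 cells (2,000/well, medium with 10% dialyzed FBS) attached for 4-5 hr at 37C, received 23 nL compound and were incubated overnight at 37C, 5% CO2. Red fluorescence was then read at 540/590nm Ex/Em, referenced to Rose Bengal sodium.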
# [9] = qHTS assay to test for compound auto fluorescence at 535 nm (green) in HEK293 cells (AID 720680)
# [10] = qHTS assay to test for compound auto fluorescence at 460 nm (blue) in HEK293 cell free culture (AID 720681)
# Summary of the method: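 Blue fluorescence (Ex 405/Em 460 nm, triamterene-equivalent) was read immediately after pin transfer of compound or DMSO into medium (DMEM, 10% FBS) without cells.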
# [11] = qHTS assay to test for compound auto fluorescence at 535 nm (green) in HEK293 cell free culture (AID 720682)
# Summary of the method: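 No cells present: wells hold DMEM supplemented with 10% FBS, into which compound or vehicle is pinned. Green emission is then recorded (485 nm excitation, 535 nm emission) and scaled to fluorescein.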
# [12] = qHTS assay to test for compound auto fluorescence at 590 nm (red) in HEK293 cell free culture (AID 720683)
# Summary of the method: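 Red-channel autofluorescence of compounds in culture medium (DMEM, 10% FBS), no cells, measured at 540/590 nm. Rose Bengal sodium is the reference fluorophore for equivalence.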
# [13] = qHTS assay to test for compound auto fluorescence at 590 nm (red) in HepG2 cell free culture (AID 720684)
# Summary of the method: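 Steps: dispense MEM/10% FBS medium, no cells; pin compound or DMSO vehicle; read red channel, Ex/Em 540/590 nm. Output given as Rose Bengal sodium equivalents.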
# [14] = qHTS assay to test for compound auto fluorescence at 460 nm (blue) in HepG2 cell free culture (AID 720685)
# Summary of the method: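 Compound (23 nL) or DMSO pinned into cell-free MEM with 10% FBS; blue fluorescence read at 405/460 nm excitation/emission, expressed as auto-fluorescence equivalency to triamterene.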
# [15] = qHTS assay to test for compound auto fluorescence at 535 nm (green) in HepG2 cell free culture (AID 720686)
# [16] = qHTS assay to test for compound auto fluorescence at 460 nm (blue) in HepG2 cells (AID 720687)
# Summary of the method: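 Blue-channel autofluorescence (Ex/Em 405/460 nm, triamterene-equivalent) was measured after 1 hr compound exposure at 37 C, 5% CO2. Cells were HepG2, plated overnight at 37 C in MEM plus 10% FBS.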
# [17] = molecular target: Glucocorticoid receptor (Homo sapiens) (UniProt P04150); assay: qHTS assay to identify small molecule agonists of the glucocorticoid receptor (GR) signaling pathway (AID 720691; active means well fitted activation curve with a large enough effect in the signal ratio in the repeat runs, not every such curve was filed as active; inconclusive means weak or mixed curves, or effect the other way; inactive means no such curve, though single readings can be large or run the other way; the % refers to the signal ratio; further: potency means the concentration at half of the fitted maximal effect)
# Summary of the method: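 GR-bla HeLa cells carrying a GRE-driven beta-lactamase reporter, exposed to compounds for 18 h at 37 C. Reporter activation read as fluorescence after 2 h with LiveBLAzer B/G FRET substrate at room temperature.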
# [18] = molecular target: Glucocorticoid receptor (Homo sapiens) (UniProt P04150); assay: qHTS assay to identify small molecule antagonists of the glucocorticoid receptor (GR) signaling pathway (AID 720692; active means well fitted inhibition curve with a large enough effect in the signal ratio in the repeat runs, not every such curve was filed as active; inconclusive means weak or mixed curves, or effect the other way; inactive means no such curve, though single readings can be large or run the other way; the % refers to the signal ratio)
# Summary of the method: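 GR-bla HeLa cells carrying a GRE-driven beta-lactamase reporter received compound after 4 h plating, then dexamethasone (5 nM final). After 18 h at 37C, the FRET substrate was loaded for 2 h at room temperature and fluorescence read.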
# [19] = qHTS assay to test for compound auto fluorescence at 460 nm (blue) in HEK293 cells (AID 720678)
# Summary of the method: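 HEK293 cells (2,000 per well, medium with 10% dialyzed FBS) attached for 4-5 hr at 37C, then received compound and stood overnight at 37C, 5% CO2. Blue fluorescence was read at Ex/Em 405/460 nm and expressed relative to triamterene.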
# [20] = qHTS assay to test for compound auto fluorescence at 590 nm (red) in HepG2 cells (AID 720674)
# Summary of the method: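 1 hr compound incubation on HepG2 cells, 37 C, 5% CO2; plate read ex 540 nm / em 590 nm; intensities reported as Rose Bengal sodium equivalents.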
# Sequence of Glucocorticoid receptor (Homo sapiens) (P04150 whole entry, looked up): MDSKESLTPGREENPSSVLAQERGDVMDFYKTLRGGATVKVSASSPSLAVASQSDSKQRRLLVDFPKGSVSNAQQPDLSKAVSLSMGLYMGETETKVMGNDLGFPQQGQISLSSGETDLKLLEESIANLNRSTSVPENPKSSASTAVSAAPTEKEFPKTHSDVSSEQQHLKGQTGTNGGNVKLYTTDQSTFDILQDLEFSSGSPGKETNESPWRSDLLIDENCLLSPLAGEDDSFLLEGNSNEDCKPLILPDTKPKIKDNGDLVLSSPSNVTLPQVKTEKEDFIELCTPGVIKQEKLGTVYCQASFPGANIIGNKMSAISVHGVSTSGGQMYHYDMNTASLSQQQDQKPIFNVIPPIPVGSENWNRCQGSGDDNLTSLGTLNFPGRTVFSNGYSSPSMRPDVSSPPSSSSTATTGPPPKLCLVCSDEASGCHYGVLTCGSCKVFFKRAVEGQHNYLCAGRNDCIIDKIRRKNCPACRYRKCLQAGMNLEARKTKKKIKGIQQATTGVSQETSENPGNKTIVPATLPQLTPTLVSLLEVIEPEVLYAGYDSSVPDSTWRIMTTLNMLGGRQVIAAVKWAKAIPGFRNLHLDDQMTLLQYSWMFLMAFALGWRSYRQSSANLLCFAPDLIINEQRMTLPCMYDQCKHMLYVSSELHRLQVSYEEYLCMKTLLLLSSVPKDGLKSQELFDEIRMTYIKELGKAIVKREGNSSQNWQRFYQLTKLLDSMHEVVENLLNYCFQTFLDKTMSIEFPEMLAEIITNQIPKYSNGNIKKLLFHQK
compound,measurement,setting,value
O=Cc1cccc(Br)c1,Potency,[1],inactive
same,Potency,[2],inactive
same,Potency,[3],inactive
same,Potency,[4],inactive
same,outcome,[5],inactive
same,Potency,[6],inactive
same,outcome,[7],inactive
same,outcome,[8],inactive
same,outcome,[9],inactive
same,outcome,[10],inactive
same,outcome,[11],inactive
same,outcome,[12],inactive
same,outcome,[13],inactive
same,outcome,[14],inactive
same,outcome,[15],inactive
same,outcome,[16],inactive
same,Potency,[17],inactive
same,Potency,[18],inactive
CCCCCC(C)N (stereo not drawn),Potency,[1],inactive
same,Potency,[2],inactive
same,Potency,[3],inactive
same,Potency,[4],inactive
same,outcome,[5],inactive
same,Potency,[6],inactive
same,outcome,[7],inactive
same,outcome,[19],inactive
same,outcome,[9],inactive
same,outcome,[10],inactive
same,outcome,[11],inactive
same,outcome,[12],inactive
same,outcome,[14],inactive
same,outcome,[16],inactive
same,Potency,[17],inactive
same,Potency,[18],inactive
C[C@@H]1C[C@H]2[C@@H]3C[C@H](F)C4=CC(=O)C(Cl)=C[C@]4(C)[C@@]3(F)[C@@H](O)C[C@]2(C)[C@@]1(O)C(=O)CO,Potency,[1],inactive
same,Potency,[2],inactive
same,Potency,[3],inactive
same,Potency,[4],inactive
same,outcome,[5],inactive
same,outcome,[20],inactive
same,outcome,[7],inactive
same,outcome,[19],inactive
same,outcome,[8],inactive
same,outcome,[9],inactive
same,outcome,[10],inactive
same,outcome,[11],inactive
same,outcome,[12],inactive
same,outcome,[13],inactive
same,outcome,[14],inactive
same,outcome,[15],inactive
same,outcome,[16],inactive
same,Potency,[17],15.1 nM [inconclusive] (active)
CC(C)(C)C(=O)c1ccccc1,Potency,[1],inactive
same,Potency,[2],inactive
same,Potency,[3],inactive
same,Potency,[4],inactive
same,outcome,[5],inactive
same,Potency,[6],inactive
same,outcome,[19],inactive
same,outcome,[8],inactive
same,outcome,[9],inactive
same,outcome,[10],inactive
same,outcome,[11],inactive
same,outcome,[12],inactive
same,outcome,[13],inactive
same,outcome,[14],inactive
same,outcome,[16],inactive
same,Potency,[17],inactive
same,Potency,[18],inactive
C=C(C)C(=O)OCCOCCOCCOCCOC(=O)C(=C)C,Potency,[1],inactive
same,Potency,[2],inactive
same,Potency,[3],inactive
same,Potency,[4],inactive
same,outcome,[5],inactive
same,outcome,[20],inactive
same,outcome,[7],inactive
same,outcome,[19],inactive
same,outcome,[8],inactive
same,outcome,[9],inactive
same,outcome,[10],inactive
same,outcome,[11],inactive
same,outcome,[12],inactive
same,outcome,[13],inactive
same,outcome,[14],inactive
same,outcome,[15],inactive
same,outcome,[16],inactive
CC12CCC(C(=O)C1=O)C2(C)C (stereo not drawn),Potency,[1],inactive
same,Potency,[2],inactive
same,Potency,[3],inactive
same,Potency,[4],inactive
same,outcome,[5],inactive
same,Potency,[6],inactive
same,outcome,[7],inactive
same,outcome,[19],inactive
same,outcome,[8],inactive
same,outcome,[9],inactive
same,outcome,[10],inactive
same,outcome,[11],inactive
same,outcome,[12],inactive
same,outcome,[13],inactive
same,outcome,[14],inactive
same,outcome,[15],inactive
same,Potency,[17],inactive
same,Potency,[18],inactive
O=C(CO)[C@@H](O)[C@H](O)[C@H](O)CO,Potency,[1],inactive
same,Potency,[2],inactive
same,Potency,[3],inactive
same,Potency,[4],inactive
same,outcome,[5],inactive
same,Potency,[6],inactive
same,outcome,[7],inactive
same,outcome,[19],inactive
same,outcome,[8],inactive
same,outcome,[9],inactive
same,outcome,[10],inactive
same,outcome,[11],inactive
same,outcome,[12],inactive
same,outcome,[13],inactive
same,outcome,[14],inactive
same,outcome,[16],inactive
same,Potency,[17],inactive
same,Potency,[18],inactive
CCOC(=O)c1ccccc1,Potency,[1],inactive
same,Potency,[2],inactive
same,Potency,[3],inactive
same,Potency,[4],inactive
same,outcome,[5],inactive
same,Potency,[6],inactive
same,outcome,[19],inactive
same,outcome,[8],inactive
same,outcome,[9],inactive
same,outcome,[10],inactive
same,outcome,[11],inactive
same,outcome,[12],inactive
same,outcome,[13],inactive
same,outcome,[14],inactive
same,outcome,[15],inactive
same,outcome,[16],inactive
same,Potency,[17],inactive
same,Potency,[18],inactive
COc1cc(C(=O)NCc2ccc(OCCN(C)C)cc2)cc(OC)c1OC,Potency,[1],inactive
same,Potency,[2],inactive
same,Potency,[3],inactive
same,Potency,[4],inactive
same,outcome,[5],inactive
same,Potency,[6],inactive
same,"fluorescence, % of fluorescein control",[7],0.0603% [at 18.6 µM]
same,"fluorescence, % of triamterene",[19],-0.345% [at 18.6 µM]
same,"fluorescence, % of fluorescent control",[8],-0.334% [at 18.6 µM]
same,"fluorescence, % of fluorescein",[9],-0.015% [at 18.6 µM]
same,"fluorescence, % of fluorescent control",[10],-0.119% [at 18.6 µM]
same,activity change,[11],-0.0621% [at 18.6 µM]
same,"fluorescence, % of fluorescent control",[12],0.0108% [at 18.6 µM]
same,"fluorescence, % of Rose Bengal",[13],-0.58% [at 18.6 µM]
same,"fluorescence, % of fluorescent control",[14],-0.0208% [at 18.6 µM]
same,"fluorescence, % of fluorescein control",[15],0.123% [at 18.6 µM]
same,"fluorescence, % of fluorescent control",[16],0.157% [at 18.6 µM]
same,Potency,[17],inactive
C=CCCCCCCCCC(=O)OCC,Potency,[1],inactive
same,Potency,[2],inactive
same,Potency,[3],inactive
same,Potency,[4],inactive
same,outcome,[5],inactive
same,outcome,[20],inactive
same,outcome,[7],inactive
same,outcome,[19],inactive
same,outcome,[8],inactive
same,outcome,[9],inactive
same,outcome,[10],inactive
same,outcome,[11],inactive
same,outcome,[12],inactive
same,outcome,[13],inactive
same,outcome,[14],inactive
same,outcome,[15],inactive
same,outcome,[16],inactive
O=S(=O)(O)c1cccc2c(S(=O)(=O)O)cccc12,Potency,[1],inactive
same,Potency,[2],inactive
same,Potency,[3],inactive
same,Potency,[4],inactive
same,outcome,[5],inactive
same,outcome,[20],inactive
same,outcome,[7],inactive
same,outcome,[19],inactive
same,outcome,[8],inactive
same,outcome,[9],inactive
same,outcome,[10],inactive
same,outcome,[11],inactive
same,outcome,[12],inactive
same,outcome,[13],inactive
same,outcome,[14],inactive
same,outcome,[15],inactive
same,outcome,[16],inactive
same,Potency,[17],inactive
same,Potency,[18],inactive
CC(C)(C#N)Nc1nc(Cl)nc(NC2CC2)n1,Potency,[1],inactive
same,Potency,[2],inactive
same,Potency,[3],inactive
same,Potency,[4],inactive
same,outcome,[5],inactive
same,Potency,[6],inactive
same,outcome,[19],inactive
same,outcome,[8],inactive
same,outcome,[9],inactive
same,outcome,[10],inactive
same,outcome,[11],inactive
same,outcome,[12],inactive
same,outcome,[13],inactive
same,outcome,[14],inactive
same,outcome,[15],inactive
same,Potency,[17],inactive
CN(C)[C@@H]1C(=O)C(C(=O)NCN2CCCC2)=C(O)[C@@]2(O)C(=O)C3=C(O)c4c(O)cccc4[C@@](C)(O)C3C[C@@H]12 (stereo partly drawn),Potency,[1],inactive
same,Potency,[2],inactive
same,Potency,[3],inactive
same,Potency,[4],inactive
same,outcome,[5],inactive
same,Potency,[6],inactive
same,outcome,[7],inactive
same,outcome,[19],inactive
same,outcome,[8],inactive
same,outcome,[9],inactive
same,outcome,[10],inactive
same,outcome,[11],inactive
same,outcome,[12],inactive
same,outcome,[14],inactive
same,outcome,[16],inactive
same,Potency,[17],inactive
same,Potency,[18],inactive
CCCCCCCC1CCCC1=O (stereo not drawn),Potency,[1],inactive
same,Potency,[2],inactive
same,Potency,[3],inactive
same,Potency,[4],inactive
same,outcome,[5],inactive
same,outcome,[20],inactive
same,outcome,[7],inactive
same,outcome,[19],inactive
same,outcome,[8],inactive
same,outcome,[9],inactive
same,outcome,[10],inactive
same,outcome,[11],inactive
same,outcome,[12],inactive
same,outcome,[13],inactive
same,outcome,[14],inactive
same,outcome,[15],inactive
